# Legend:
# Experiment in all cases: PBM binding z-score (relative to random genomic background probes); higher = stronger binding; sequences stand for … in GC…GCGATTGACAGCGTAGAATGAAGG
# [1] = system: FXR:RXRa (NR concentration 270 nM, RXRa partner concentration 90 nM)
# Summary of the method: (§1)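 Random background probes are the reference for binding z-scores. These scores derive from regression-normalized fluorescence on custom Agilent 4×180K protein-binding microarrays incubated 1 h with ligand-free nuclear receptor dimers. Binding was detected with antibodies against each partner (one per run).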
# [2] = system: LXRa:RXRa (NR concentration 270 nM, RXRa partner concentration 90 nM)
# Summary of the method: as §1
# [3] = system: LXRa homodimer (NR concentration 270 nM)
# Summary of the method: as §1
# [4] = system: LXRb:RXRa (NR concentration 270 nM, RXRa partner concentration 90 nM)
# Summary of the method: as §1
# [5] = system: LXRb homodimer (NR concentration 270 nM)
# Summary of the method: as §1
# [6] = system: PPARa:RXRa (NR concentration 270 nM, RXRa partner concentration 90 nM)
# Summary of the method: as §1
# [7] = system: PPARg:RXRa (NR concentration 180 nM, RXRa partner concentration 90 nM)
# Summary of the method: as §1
# [8] = system: PPARg:RXRa 270nM:90nM, anti-RXR (NR concentration 270 nM, RXRa partner concentration 90 nM)
# Summary of the method: as §1
# [9] = system: PPARg:RXRa 30nM:10nM, anti-RXR (NR concentration 30 nM, RXRa partner concentration 10 nM)
# Summary of the method: as §1
# [10] = system: PPARg:RXRa 90nM:30nM, anti-RXR (NR concentration 90 nM, RXRa partner concentration 30 nM)
# Summary of the method: as §1
# [11] = system: PPARg:RXRa DBDmut IVT, anti-RXR (DBD mutation: RXRa K156A/R161A, NR concentration 270 nM, RXRa partner concentration 90 nM)
# Summary of the method: as §1
# [12] = system: PPARg:RXRa IVT, anti-PPARg (NR concentration 270 nM, RXRa partner concentration 90 nM)
# Summary of the method: as §1
# [13] = system: PPARg DBDmut:RXRa IVT, anti-PPARg (DBD mutation: PPARg1 K132A/R137A, NR concentration 270 nM, RXRa partner concentration 90 nM)
# Summary of the method: as §1
# [14] = system: PPARg DBDmut IVT, anti-PPARg (DBD mutation: PPARg1 K132A/R137A, NR concentration 270 nM)
# Summary of the method: as §1
# [15] = system: PPARg homodimer (NR concentration 180 nM)
# Summary of the method: as §1
# [16] = system: PXR:RXRa (NR concentration 270 nM, RXRa partner concentration 90 nM)
# Summary of the method: as §1
# [17] = system: PXR homodimer (NR concentration 270 nM)
# Summary of the method: as §1
# [18] = system: RARa:RXR (NR concentration 270 nM, RXRa partner concentration 90 nM)
# Summary of the method: as §1
# [19] = system: RARa homodimer (NR concentration 270 nM)
# Summary of the method: as §1
# [20] = system: RARb:RXRa (NR concentration 270 nM, RXRa partner concentration 90 nM)
# Summary of the method: as §1
Sequence,PBM binding z-score [1],PBM binding z-score [2],PBM binding z-score [3],PBM binding z-score [4],PBM binding z-score [5],PBM binding z-score [6],PBM binding z-score [7],PBM binding z-score [8],PBM binding z-score [9],PBM binding z-score [10],PBM binding z-score [11],PBM binding z-score [12],PBM binding z-score [13],PBM binding z-score [14],PBM binding z-score [15],PBM binding z-score [16],PBM binding z-score [17],PBM binding z-score [18],PBM binding z-score [19],PBM binding z-score [20]
CGTCCAAGGTCATAGGAGGTGAGTGAAGACAGAT,7.28,5.61,1.23,4.25,0.462,5.79,4.94,5.08,1.98,3.99,2.78,4.36,0.426,0.754,2.6,4.84,1.4,4.65,0.644,5.24
GCCGACAGGTGAAACGCAGGTAACTCAGGGTGGC,-0.479,0.0317,-0.662,-0.204,-1.11,0.797,0.421,-0.333,-0.664,-0.468,0.757,0.528,-0.976,-1.57,-0.704,-0.343,-0.71,0.331,-1.11,0.705
TCATATAGGTTAATGCTAGGTGAAAGTCCGATCT,1.19,2.25,0.441,1.28,0.557,2.55,2.14,3.06,3.79,3.26,4.99,4.12,1.41,0.726,1.47,1.13,0.465,1.52,1.51,1.43
AGAATGAGGTTATACGTAGATCAGGTAAGAAAGT,2.3,2.13,0.183,1.72,-0.0403,3.17,2.14,2.25,0.708,1.53,4.3,2.28,1.26,0.947,0.811,1.23,0.571,2,0.262,1.52
ATCGAAAGGTCGAGGTGAGTATCGAGAAAGGGAA,4.43,3.37,-0.107,2.73,0.435,4.56,3.35,3.74,1.49,2.48,0.319,2.07,0.156,0.836,1.5,2.44,0.217,3.52,0.474,4.2
TAGCCTAGGTCAGATCGGCCCAGTATACGCTATA,1.44,1.09,-0.637,0.955,-0.183,1.87,1.07,0.986,-0.286,0.142,0.85,1.85,-0.244,-1.36,-0.0384,0.228,-0.754,0.84,-0.69,2.95
CCTTACGGGTCATGGTTATAGCACGGGTGGTACG,5.13,3.14,-0.115,2.68,-0.0469,4.97,3.99,4.19,1.44,3.03,1.34,3.31,0.473,-0.548,1.58,2.96,0.0669,3.6,0.484,3.64

# Source: the supplement of paper PMC6555819
